Assay outcomes: PubChem BioAssay, several laboratories
Compounds with a hit are over-represented: about 3.7% of the library has one in this group of screens.
NALP3 yeast inh: inhibitors of NALP3 inflammasome in yeast; Yeast reconstituted NLRP3/ASC/caspase-1, beta-gal luminescence, 24 h; inhibition, % at 10 µM; hit rate 0.39% among 330,000; AID 2825;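 active means inhibition of 50% or more; inactive means inhibition below 50%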;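 further: plate controls were induced DMSO wells for no effect and uninduced yeast grown without galactose for full effect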
TIM10 inh: inhibits growth of TIM10 yeast strain | S. cerevisiae TIM10 strain growth, BacTiter-Glo luminescence, 24 h | inhibition, % at 10 µM | hit rate 1.4% among 330,000 | AID 463195;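 active means inhibition of 40% or more at the single tested concentration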;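 further: wild-type TIM10 isogenic control strain grown at permissive 25 °C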
tim23-1 inh: inhibits growth of tim23-1 mutant yeast. hit rate 1.3% among 330,000. inhibition, % at 20 µM. S. cerevisiae tim23-1 growth, BacTiter-Glo luminescence, 24 h;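 active means growth inhibition of the mutant yeast at or above 50%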;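 further: temperature-sensitive mutant grown at 25 °C; plate controls were DMSO-treated mutant yeast for no effect and medium wells lacking yeast for full effect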
PfHsp90 yeast 2: reduces growth (ATP signal) of yeast expressing P. falciparum Hsp90; S. cerevisiae expressing PfHsp90, BacTiter-Glo ATP, 48 h; yeast lacking PDR1 and PDR3 efflux regulators; inhibition, % at 9.4 µM; hit rate 0.32% among 310,000; AID 504621;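 active means every replicate shows inhibition above about 80%, whatever the replicate mean, limit read from the data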;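 further: 0% = DMSO neutral controls and 100% = 20 µM radicicol positive controls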
tim10-1 inh: inhibits growth of tim10-1 mutant yeast | S. cerevisiae tim10-1 ts strain growth, BacTiter-Glo, 24 h | inhibition, % at 20 µM | hit rate 2.2% among 330,000;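 active means inhibition of at least 40%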;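 further: mutant grown at 25 °C; 0% = DMSO wells with yeast and 100% = wells holding no yeast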
tim10-1 conf: confirmation of tim10-1 mutant yeast growth inhibitors | shares compounds with tim10-1 inh | S. cerevisiae tim10-1 ts strain growth, BacTiter-Glo, 24 h | inhibition, % at 20 µM | hit rate 56% among 7,400 | AID 463213;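 active means inhibition of yeast growth at or above a set limit in either of two repeat tests at 20 µM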;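 further: tim10-1 mutant grown at permissive 25 °C to find synthetic lethal compounds; 0% = DMSO yeast wells and 100% = medium wells without yeast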
tim10 confirm: TIM10 yeast growth inhibition, confirmed. shares compounds with TIM10 inh. S. cerevisiae tim10 strain growth, BacTiter-Glo luminescence, 24 h. inhibition, % at 10 µM. hit rate 63% among 4,600. AID 463215;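 active means inhibition of yeast growth at or above a set limit in either of two replicates at 10 µM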;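 further: this counterscreen used the strain with wild-type TIM10; 0% = yeast with DMSO and 100% = medium wells lacking yeast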
* = called active by the depositor; · = no result shown.

SMILES	NALP3 yeast inh	TIM10 inh	tim23-1 inh	PfHsp90 yeast 2	tim10-1 inh	tim10-1 conf	tim10 confirm
O=C(NC(=S)NCCC1=CCCCC1)c1ccccc1Br	1.7	45.7*	33.5	-56.6	43.5*	31.0*	41.1*
CCOC(=O)/C(=C/c1c(C)n(C)c2ccc([N+](=O)[O-])cc12)C(C)=O	17.4	53.6*	48.5	9.9	58.2*	37.2*	40.2*
COc1cccc2[nH]c3c(N4CCc5ccccc5C4)ncnc3c12	-1.7	35.5	33.2	·	24.3	·	·
COc1ccc2[nH]c3c(=O)n4c(nc3c2c1)SCC4	4.1	40.1*	28.1	-22.4	44.6*	36.6*	17.6
CC(=O)N(Cc1ccc(F)cc1)C1=C(NCCc2ccccc2)C(=O)c2ccccc2C1=O	29.0	45.0*	30.0	-28.1	40.7*	16.1	30.9*
COC(=O)CC1(CC(N)=O)SCCS1	·	·	·	1.8	·	·	·
Cc1ccccc1NC(=O)CSc1nnc(-c2ccccc2)n1-c1ccccc1	8.3	4.9	10.3	-16.0	10.6	·	·
CCCNC(=O)N1CCCC(C(=O)c2cccc(Cl)c2)C1 (centres undefined)	15.4	-9.9	-1.6	-2.6	0.1	·	·
CCCc1c(O)nc(SC2CC(=O)N(c3ccc(C)c(Cl)c3)C2=O)[nH]c1=O (centres undefined)	0.2	1.8	21.2	·	3.3	·	·
O=C(Nc1ccc(Cl)c(Cl)c1)OCc1cccnc1	-15.5	43.9*	5.6	-36.2	49.6*	47.2*	30.5*
O=[N+]([O-])c1cc(S(=O)(=O)C(F)(F)F)ccc1Sc1nc2ccccc2s1	38.0	54.7*	34.2	108.5*	45.2*	73.8*	75.2*
CCn1cc(CN2CCC(n3nccc3NC(=O)C(OC)c3ccccc3)CC2)cn1 (centres undefined)	21.7	1.2	-0.6	11.4	-5.4	·	·
CC(=O)NCCn1c(SCc2ccccc2C)nc2ccccc2c1=O	9.8	13.3	33.9	26.2	22.0	·	·
CCN(CC)S(=O)(=O)c1ccc(N2CCc3ccccc3C2)nc1	16.4	50.3*	39.1	-12.8	42.8*	32.2*	41.2*
Oc1cccc(/C=N/N(Cc2ccccc2)c2ccccc2)c1	-11.0	48.4*	36.5	·	53.0*	26.0	41.4*
O=C(NC1CC1)C1CCN(S(=O)(=O)c2ccc(Cl)c([N+](=O)[O-])c2)CC1	13.5	3.8	2.3	2.0	-3.7	·	·
Cc1cc(C)c2nc3nc(C)c(C)cc3c(N)c2c1	22.4	80.9*	48.5	18.9	62.1*	71.4*	80.9*
CC(C)CC(=O)NC(=S)NCCc1ccccc1	18.8	45.6*	35.2	-11.1	46.9*	22.4	14.7
CCOC(=O)C(Cc1ccccc1)(Cc1ccccc1)C(C)=O	34.1	-16.0	-9.0	-1.4	-34.6	·	·
Cc1cc(N2CCC(C)CC2)nc(SCC(=O)c2ccccc2)n1	29.2	40.8*	34.3	-2.8	53.0*	33.5*	-36.9
CCCOc1ccc(C(=O)C(CN2CCOCC2)c2ccccc2)cc1 (centres undefined)	27.1	50.2*	32.0	12.9	45.9*	46.4*	8.4
CCCc1cc(-c2nc(-c3ccc(Cl)cc3)cs2)ccn1	-4.2	51.1*	29.6	-3.9	46.5*	44.8*	43.1*
CS(=O)(=O)c1ccc(Sc2nc3ccccc3s2)c([N+](=O)[O-])c1	21.6	41.7*	25.8	0.9	45.9*	38.0*	-7.0
CCOC(=O)C1CCN(C(=O)c2sc3nc(-c4ccc(F)cc4)cn3c2C)CC1	-1.6	78.1*	43.2	-1.8	74.2*	73.8*	69.2*
O=C1CC(c2ccccc2)CC(O)=C1C=Nc1ccc(Cl)cc1 (centres undefined)	-5.3	26.0	7.1	1.6	27.4	·	·
SMILES	NALP3 yeast inh	TIM10 inh	tim23-1 inh	PfHsp90 yeast 2	tim10-1 inh	tim10-1 conf	tim10 confirm
COc1ccc(F)c(CN2CCC(n3nccc3NC(=O)C3CCOC3)CC2)c1 (centres undefined)	18.2	-2.6	-1.1	-1.1	-2.8	·	·
N/C(=N\OC(=O)c1ccco1)c1ccc(Cl)cc1	8.2	53.9*	49.2	-4.0	47.5*	47.2*	22.7
Cc1ccc(NC(=S)NNC(=O)C2CC2c2ccc(C)cc2)cc1 (centres undefined)	2.5	40.4*	17.3	23.9	41.4*	27.0	17.2
CCC(C)C(=O)Nc1nc(C)c(-c2csc(Nc3ccc(Cl)cc3)n2)s1 (centres undefined)	7.4	44.5*	41.4	-14.5	40.4*	23.9	29.5
Cc1ccccc1-n1c(C)nnc1SCC(=O)N(C)C1CCS(=O)(=O)C1 (centres undefined)	16.6	6.8	1.5	-32.6	-5.3	·	·
Cc1cc(-c2nnc(-c3ccccc3)c(-c3ccccc3)n2)c(C)o1	-3.3	52.0*	49.3	-18.9	48.0*	46.5*	30.0
CC(/C=N/NC(=O)Cc1cccs1)=C\c1ccco1	15.7	-11.0	10.9	·	-6.3	·	·
O=C(NCc1nnnn1-c1ccc(F)c(F)c1)c1cc2ccccc2o1	13.2	-2.9	-15.3	·	-7.0	·	·
O=c1cc(-c2ccco2)oc2c1ccc1ccccc12	16.9	15.9	-11.8	-19.1	23.4	·	·
CCn1c2c(c3cc(Br)ccc31)CCC/C2=N\O	18.0	53.9*	29.1	-7.4	65.6*	39.3*	33.9*
CCOc1ccc(C2CC(c3ccc(F)cc3)n3ncnc3N2)cc1 (centres undefined)	36.6	40.1*	46.9	-9.4	21.6	·	42.3*
NC(=O)c1sc(-c2ccsc2)cc1NS(=O)(=O)c1ccc(C(F)(F)F)cc1	-3.7	3.9	5.5	·	-1.5	·	·
CCCN(CC(=O)Nc1ccccc1C)C(=O)COc1c(C)cccc1C	14.6	7.5	27.0	-28.3	35.1	·	·
O=C(NC(=S)Nc1ccccc1N1CCCC1)c1cccc(F)c1	-28.0	52.1*	31.5	-13.3	52.0*	28.8	48.3*
Cc1ccc(/C=C2\Oc3cc(OC(=O)N4CCOCC4)ccc3C2=O)cc1	25.3	15.3	13.8	14.2	16.1	·	·
COc1ccc2nc(NC(=O)c3ccccc3C(=O)O)sc2c1	16.6	-23.5	9.6	1.9	4.8	·	·
O=C(/C=C/c1ccc(N2CCC(c3ccccc3)=N2)cc1)c1ccccc1	-7.9	43.5*	11.8	·	41.3*	25.1	24.5
O=C(CC(C(=O)O)c1cccc(Br)c1)c1ccc(Cl)cc1 (centres undefined)	11.1	10.2	1.4	-8.0	-3.6	·	·
CCOC(=O)NC1(NC(C)C)Oc2ccccc2O1	-4.5	19.8	14.3	-0.1	11.8	·	·
C=CCn1c(CCc2cc(C(C)(C)C)c(O)c(C(C)(C)C)c2)n[nH]c1=S	31.8	41.7*	47.0	-2.6	49.8*	20.9	40.4*
CCOc1ccccc1Nc1nc(-c2sc(NC(=O)c3ccco3)nc2C)cs1	16.9	0.7	30.7	-6.0	17.4	·	·
Cc1ccnc(Nc2nc(-c3c(C)nc4sccn34)cs2)c1	22.4	44.5*	11.3	-11.6	44.5*	12.9	31.9*
